The list is not random: actives were taken first. Their share in the collection is about 4.8%.
Mdm2 MdmX PPI: inhibitors of human Mdm2-MdmX association, primary screen, cell-based, luminescence, split luciferase, SaOS-2, uHTS; SaOS-2 split-luciferase Mdm2/MdmX complementation; inhibition, % at 8 µM; 3% of 330,000 active; AID 485346, 2010;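 active = inhibition of at least 50% at 8 µM in the primary screen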
Target sequence (O15151 whole entry, looked up): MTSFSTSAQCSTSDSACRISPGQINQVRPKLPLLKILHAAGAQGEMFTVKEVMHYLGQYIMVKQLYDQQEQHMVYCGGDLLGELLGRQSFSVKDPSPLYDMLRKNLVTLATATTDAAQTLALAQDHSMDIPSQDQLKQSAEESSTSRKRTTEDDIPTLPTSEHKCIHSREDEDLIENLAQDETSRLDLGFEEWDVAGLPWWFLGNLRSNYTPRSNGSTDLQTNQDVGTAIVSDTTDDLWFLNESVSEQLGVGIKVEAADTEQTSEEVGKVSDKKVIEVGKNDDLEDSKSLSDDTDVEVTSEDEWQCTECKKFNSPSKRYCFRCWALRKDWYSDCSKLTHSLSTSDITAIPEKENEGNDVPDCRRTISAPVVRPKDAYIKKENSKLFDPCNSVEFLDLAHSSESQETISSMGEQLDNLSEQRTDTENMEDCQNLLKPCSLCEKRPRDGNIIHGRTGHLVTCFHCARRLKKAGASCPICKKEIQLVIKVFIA
Target sequence (Q00987 whole entry, looked up): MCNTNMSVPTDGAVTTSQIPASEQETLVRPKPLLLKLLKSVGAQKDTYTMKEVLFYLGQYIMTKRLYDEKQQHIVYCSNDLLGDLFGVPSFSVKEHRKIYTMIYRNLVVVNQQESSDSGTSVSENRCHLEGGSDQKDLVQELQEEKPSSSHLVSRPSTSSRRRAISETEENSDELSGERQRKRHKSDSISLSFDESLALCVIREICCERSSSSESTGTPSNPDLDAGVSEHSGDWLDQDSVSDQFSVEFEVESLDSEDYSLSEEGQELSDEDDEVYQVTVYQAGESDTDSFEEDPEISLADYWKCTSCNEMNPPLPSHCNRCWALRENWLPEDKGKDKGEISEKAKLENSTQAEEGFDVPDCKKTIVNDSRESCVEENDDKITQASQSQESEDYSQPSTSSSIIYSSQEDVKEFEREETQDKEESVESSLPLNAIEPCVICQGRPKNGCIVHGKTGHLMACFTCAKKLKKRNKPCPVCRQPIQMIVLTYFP
MPTP block: mitochondrial permeability transition pore inhibitors, primary screen, biochemical, isolated mouse mitochondria, absorbance. Ca2+ swelling absorbance, 30 min. inhibition, % at 10 µM. 1.4% of 360,000 active;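 active = inhibition of 50% or more, scaled per plate between neutral and stimulator controls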;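 note: 0% = DMSO wells given calcium and 100% = 1 mM EGTA wells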
Beta apoptosis: inhibitors of cytokine-induced beta cell apoptosis, primary screen, luminescence. INS-1E cytokine-induced death, ATP luminescence, 48 h; percent of positive-control rescue, neutral wells zero. protection from apoptosis, % (concentration not given with the values). 0.8% of 300,000 active;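 active = Every replicate reaches about 75%, or at least half do and their mean reaches it too, limit read from the data; inconclusive = At least half of replicates reach the limit but their mean does not; inactive = Under half of replicates reach the limit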;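 note: 0% = cytokine-treated negative control wells and 100% = positive control rescue; higher means more ATP so stronger rescue from cytokine killing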
CSC inhib: cancer stem cell viability inhibitors, primary screen, luminescence; cancer stem cell-like cells viability; inhibition, % at 7.5 µM; 1.1% of 300,000 active; in the data active = inhibition above about 75%; inconclusive = no clear call, values can overlap the other calls; tested in HMLE shEcad cells
Calb FLC: C. albicans growth inhibition with fluconazole, primary screen, CaCi-2 strain, Alamar Blue fluorescence; C. albicans CaCi-2 (fluconazole-resistant clinical isolate) + fluconazole, 48 h; AID 1979, 2009; 0.57% of 300,000 active; growth inhibition, % (concentration not given with the values);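 active = growth inhibition above about 58% in most replicates, limit read from the data, passing the limit was not always enough; inconclusive = exactly half the replicates above a set limit; inactive = most replicates below a set limit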;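 note: all wells also contain fluconazole at 8 µg/ml as a sub-toxic cotreatment; 0% = median of DMSO wells and 100% = median of geldanamycin control wells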
Mdm2-MdmX conf: Mdm2-MdmX complex disruptors, retested hits, confirmation, luminescence, single concentration; shares compounds with Mdm2 MdmX PPI; Mdm2-MdmX binding, luminescent assay; inhibition, % at 8 µM; 55% of 10,000 active; AID 489028, 2010; in the data active = inhibition above about 40%
FLuc counter: full-length luciferase signal inhibition, confirmation, counter-screen for Mdm2/MdmX interaction inhibitor project, cell-based, single concentration, SaOS-2; AID 504607, 2011; shares compounds with Mdm2 MdmX PPI; 77% of 6,200 active; inhibition, % at 8 µM; SaOS-2 full-length luciferase counterscreen, luminescence;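 active = mean inhibition at 8 µM reaching about 37%, which flags the compound as non-specific, limit read from the data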;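 note: p53-null SaOS-2 cells with luciferase driven by a doxycycline-inducible promoter; compound on cells about two nights before reading with doxycycline added after day one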
Numbers without * were called inactive; ? = inconclusive; . = no result given.

SMILES	Mdm2 MdmX PPI	MPTP block	Beta apoptosis	CSC inhib	Calb FLC	Mdm2-MdmX conf	FLuc counter
COc1ccc(Cl)cc1NC(=O)c1ccccc1C	-4	-7	-3	-17	-8	.	.
O=C(c1cc(-c2ccc(Br)cc2)nc2ccccc12)N1CCN(c2ccccc2O)CC1	56*	1	-2	.	0	30	.
O=C(Nc1ccccc1C(=O)NC1CCCCC1)c1ccccc1	11	-2	-1	36	-6	.	.
Cc1cc(C)nc(/N=C(\N)Nc2ccc(OCc3ccccc3)cc2)n1	54*	34	45	44	-18	35	.
Cc1nc(C(=O)O)cc2c1[nH]c1ccccc12	6	0	-6	-11	-5	.	.
COC(=O)c1sc(-c2ccccc2)cc1NC(=O)c1ccc(OC)cc1	75*	1	16	24	-7	6	.
CCOc1cc(NC(=O)c2ccco2)c(OCC)cc1NC(=O)COc1ccccc1C	99*	-1	3	10	8	35	33
CCOc1cc(CNCCc2ccc(S(N)(=O)=O)cc2)ccc1OCc1ccc(Cl)cc1	100*	44	105*	-8	8	68*	65*
CC(C)(C)c1ccc(/C=C(\c2nc3ccccc3[nH]2)S(=O)(=O)c2ccccc2)cc1	93*	13	108*	125*	-2	100*	51*
CCN(CC)c1ccc2c(c1)oc(=O)c1c(Cl)cc(=O)oc12	99*	0	37	51	11	99*	57*
NC(=O)[C@H]1CC2(CC(c3cccc(NC(=O)CC(c4ccccc4)c4ccccc4)c3)=NO2)CN1C(=O)CC(c1ccccc1)c1ccccc1 (stereo partly drawn)	68*	1	-3	13	19	52*	57*
COC(=O)[C@@]12CCCCN1[C@H](c1ccc(-c3cc(C(C)=O)cs3)c(OC)c1)[C@H]1C(=O)N(C)C(=O)[C@H]12	19	1	11	7	.	.	.
CCOC(=O)C1=C(C)NC(C)=C(C(=O)OCC)C1c1ccccc1/C=C/C(=O)OC(C)(C)C	72*	.	39	99*	.	31	.
N/C(=N\OC(=O)c1ccc2ccccc2c1)c1cccc([N+](=O)[O-])c1	83*	0	-7	-10	0	4	.
CCOc1ccccc1CNC(=O)Cn1nc(C)c2c(C)n(-c3ccc(C)cc3)nc2c1=O	16	2	17	-1	60	.	.
COc1ccc(CNC(=O)CCCCCNc2nc(=S)[nH]c3ccccc23)cc1	21	0	-5	12	8	.	.
Cc1ccc(/C=C(\C#N)C(=O)Nc2cccc(C)n2)cc1	2	0	-5	-11	4	.	.
CC(=O)N1CCN(c2ccc(NC(=O)c3ccc([N+](=O)[O-])o3)cc2Cl)CC1	69*	0	-2	11	-3	68*	27
Cc1cc(C)n(-c2ccc(NC(=O)C3CCCCN3C(=O)c3ccoc3)cc2)n1 (stereo not drawn)	11	-2	0	-10	-12	.	.
CC(C)(C)c1nc(SCC(=O)Nc2nc3c(s2)CCCC3)c2ccccc2n1	98*	1	24	119*	-7	93*	54*
CC(C)NC(=O)Nc1cccc(Cl)c1	14	2	-6	-16	-1	.	.
CCCC(=O)Nc1ccc2c(c1)nc(CCN1CCC(C)CC1)n2C	.	0	.	.	.	.	.
CSCC[C@H](NC(=O)Cc1c(C)c2cc3c(C)c(C)oc3cc2oc1=O)C(=O)N[C@@H](C(=O)O)c1ccccc1	.	0	.	.	.	.	.
CCOC(=O)[C@]12CCCC=C1N(Cc1cccc3ccccc13)C(=O)[C@H](CC(=O)N1CCC(c3ccccc3)CC1)C2	.	0	.	.	.	.	.
COc1ccc(-n2cnc(N)c2C(=O)c2cccc([N+](=O)[O-])c2)cc1	36	-2	-14	1	1	.	.
SMILES	Mdm2 MdmX PPI	MPTP block	Beta apoptosis	CSC inhib	Calb FLC	Mdm2-MdmX conf	FLuc counter
COC(=O)[C@]12CCCCC=C1N(Cc1ccc3c(c1)OCO3)C(=O)[C@H](CC(=O)NCCCN1CCCC1=O)C2	.	0	.	.	.	.	.
CCC(C)c1ccccc1N1CC(C(=O)Nc2cccc(S(=O)(=O)N3CCOCC3)c2)CC1=O (stereo not drawn)	9	-2	2	-1	8	.	.
COc1ccccc1N1CCN(C(=O)c2oc3ccc(Br)cc3c2C)CC1	57*	-1	3	57	-2	58*	54*
CC(C)C[C@H](NC(=O)/C=C/[C@H]1O[C@@H](n2ccc(=O)[nH]c2=O)[C@H](O)[C@@H]1O)C(=O)O	.	-1	.	.	.	.	.
O=[N+]([O-])c1ccc(Sc2nnnn2-c2ccccc2)nc1	61*	.	.	.	-1	47*	79*
Cc1ccc(S(=O)(=O)Nc2ccccc2C(C(=O)OC(C)(C)C)C(=O)OC(C)(C)C)cc1	.	1	.	.	.	.	.
Cc1cc(F)ccc1S(=O)(=O)NCC(c1cccnc1)N1CCc2ccccc21 (stereo not drawn)	19	1	-3	-8	3	.	.
CCOc1ccc(CCNC(=O)CCNS(=O)(=O)c2ccc3c(c2)CCN3C(C)=O)cc1OCC	34	-1	0	-8	5	.	.
COc1ccc2cc3c(N)nn(C(=O)c4cccc([N+](=O)[O-])c4)c3nc2c1	88*	-1	-19	-10	34	67*	32
COc1cccc(C(=O)N2CCC[C@H]2C(=O)N2CCC[C@H]2C(=O)N[C@@H](C)c2ccccc2)c1	.	-1	.	.	.	.	.
Cc1ccc(C(c2cc(Cl)c3cccnc3c2O)N2CCN(C)CC2)cc1 (stereo not drawn)	69*	6	52	115*	88*	57*	32
Cc1nc2c(c(C)nn2-c2ccccc2)c(C)c1CCC(=O)Nc1ccc(CN2CCCC2)cc1	64*	1	24	19	4	35	53*
C=CCN1C(=O)[C@@H]2Cc3c([nH]c4ccccc34)C(c3cc(OC)c(OC)c(OC)c3)N2C1=S (stereo partly drawn)	51*	2	7	28	4	22	.
COc1ccc(C(=O)NCCNc2ccccc2[N+](=O)[O-])cc1	-113	1	-4	-11	13	.	.
CC(C)c1ccc(C2(C)NC(=O)N(CC(=O)N3CCN(C(=O)c4cccs4)CC3)C2=O)cc1 (stereo not drawn)	7	0	-6	.	.	.	.
COC(=O)N1C(=O)[C@@](CC(C)C)(c2ccccc2)N1C(=O)OC	51*	.	-11	38	-2	14	.
CCCCCCCCN1C(=O)[C@H](CC(=O)NCc2cccc(C(F)(F)F)c2)C[C@@]2(C(=O)OC)CCCCC=C12	.	1	.	.	.	.	.
COc1ccc(CCn2c(=N)c(C(=O)NCC3CCCO3)cc3c(=O)n4cccc(C)c4nc32)cc1 (stereo not drawn)	53*	0	33	4	2	32	.
COc1ccc(C(=O)/C=C/C(=O)N(CC(=O)NC2CCCCC2)CC2CCCO2)c(O)c1 (stereo not drawn)	60*	-4	49	4	47	29	.
COC(=O)N1C(=O)[C@](c2ccccc2)(C2CCCCC2)N1C(=O)OC	46	1	1	16	-7	.	.
